From PubChem
In the library only some 2.3% were active in any assay of this set; here they are far more common.
SIRT5 block = inhibitors of human sirtuin-5 desuccinylase. Q9NXA8. 330,000 tested, 1.1% active. inhibition, % at 15 µM. AID 652115. Purified SirT5, succinyl-peptide AMC, trypsin-coupled fluorescence; in the data active = inhibition above about 15%; inconclusive = no clear call, values can overlap the other calls
PDI inh = blocks human protein disulfide isomerase activity | P07237 | PDI insulin aggregation turbidity, A650, 90 min | inhibition, % at 10 µM | 350,000 tested, 0.052% active | AID 588391;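 active = mean inhibition across replicates of 30% or more, whatever share of single replicates reach that level; inconclusive = mean inhibition below 30% while every single replicate reaches 30%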
ERp5 inh = ERp5 (human) disulfide isomerase inhibition; AID 651711; 350,000 tested, 0.05% active; ERp5 insulin aggregation, absorbance 650 nm, 90 min; inhibition, % at 9.99 µM; Q15084;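 active = mean replicate inhibition above about 25%, with every replicate also reaching it, limit read from the data, passing the limit was not always enough; inconclusive = only one of those two criteria met; inactive = neither criterion met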
DENV2 CPE rescue = DENV2-induced cell death inhibition; DENV2-infected cells, cytopathic effect rescue, plate reader; CPE inhibition, % at 9.99 µM; 350,000 tested, 1.7% active; in the data active = CPE inhibition above about 20%, passing the limit was not always enough; inconclusive = no clear call, values can overlap the other calls; tested in BHK-21 cells;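 also: 0% = median of neutral control wells and 100% = median of positive control wells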
Rtt109 Vps75 = C. albicans Rtt109 histone acetyltransferase inhibition; inhibition, % at 34.9 µM; 330,000 tested, 0.16% active; purified Rtt109/Vps75, ThioGlo CoA-SH fluorescence, 4 h;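 active = inhibition of at least 50% in every replicate; inconclusive = best replicate reaches 50% inhibition but some replicates fall short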
Target sequence (Q5AAJ8 whole entry, looked up): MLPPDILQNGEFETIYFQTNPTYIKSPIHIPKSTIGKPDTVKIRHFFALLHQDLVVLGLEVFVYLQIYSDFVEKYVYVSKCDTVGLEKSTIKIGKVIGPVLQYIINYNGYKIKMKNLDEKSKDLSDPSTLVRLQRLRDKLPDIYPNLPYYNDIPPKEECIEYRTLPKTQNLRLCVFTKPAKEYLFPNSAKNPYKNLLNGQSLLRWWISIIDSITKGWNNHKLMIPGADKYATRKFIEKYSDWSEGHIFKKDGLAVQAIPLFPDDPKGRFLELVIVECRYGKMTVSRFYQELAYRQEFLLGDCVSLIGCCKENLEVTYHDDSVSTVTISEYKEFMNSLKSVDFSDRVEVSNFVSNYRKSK
An asterisk follows results filed as active; ? = inconclusive; . = no result shown; ! = not confirmed by another sample.

SMILES	SIRT5 block	PDI inh	ERp5 inh	DENV2 CPE rescue	Rtt109 Vps75
CO[C@H]1CN(C)C(=O)c2ccc(NC(=O)C3CCC3)cc2OC[C@@H](C)NC[C@@H]1C	-1	.	4	-4	.
O=C(c1ccccc1)c1coc2ccc(O)c(Cl)c12	22*	12	5	.	6
O=C(O)c1cccc(NC(=O)c2cn(-c3ccccc3)nc2-c2cccc(Br)c2)c1	16*	7	2	-4	7
CO[C@H]1CN(C)C(=O)c2cc(NC(C)=O)ccc2OC[C@H](C)N(CCC(F)(F)F)C[C@@H]1C	1	.	-2	-10	.
CC(C)NC(=O)N(C)C[C@H]1OCCCC[C@@H](C)Oc2ccc(NC(=O)Nc3ccc(F)cc3)cc2C(=O)N([C@@H](C)CO)C[C@H]1C	-2	.	0	8	.
C[C@H](CO)N1C[C@H](C)[C@H](CN(C)S(=O)(=O)c2ccc(C#N)cc2)Oc2ncc(/C=C/c3ccccc3)cc2C1=O	4	.	4	?	.
COc1ccc(CC(=O)Nc2ccc(/C(C)=N/NC(=O)c3ccc(OC)cc3OC)cc2)cc1	1	-5	-1	2	7
O=C(CN1CCOCC1)N1CCCCN2[C@@H](CO)[C@@H](c3ccc(-c4ccccc4)cc3)[C@@H]2C1	-3	.	5	61*	.
C[C@H]1CN([C@@H](C)CO)C(=O)c2cccc(NS(=O)(=O)c3cccs3)c2O[C@H]1CN(C)Cc1ccc(Cl)c(Cl)c1	-1	.	-3	-6	.
C[C@@H]1CCCCO[C@H](CN(C)C(=O)Nc2ccc(F)cc2)[C@H](C)CN([C@@H](C)CO)C(=O)c2cc(NC(=O)Nc3ccc4c(c3)OCO4)ccc2O1	12	.	-1	-2	.
CCN1CCN(Cc2ccc(NC(=O)c3ccc(C)c(NC(=O)c4cc(-c5ccc(Br)cc5)n[nH]4)c3)cc2C(F)(F)F)CC1	2	-1	0	36*	-1
COc1ccc(CN(C)C[C@@H]2OCCCC[C@H](C)Oc3ccc(NC(=O)Nc4ccccc4)cc3C(=O)N([C@H](C)CO)C[C@H]2C)cc1	.	.	.	39*	.
O=C(N[C@@H]1CC[C@@H](CCNS(=O)(=O)c2ccc(F)cc2)O[C@H]1CO)c1cnccn1	-1	.	1	51*	.
CCOC(=O)C1=C(CS(=O)(=O)c2ccccc2)NC(=O)NC1c1ccc(OC)c(OC)c1 (stereo not given)	8	-2	5	0	-1
Cc1ccc(S(=O)(=O)N(C)C[C@H]2OCCCC[C@H](C)Oc3ccc(NS(=O)(=O)c4ccc(F)cc4)cc3C(=O)N([C@@H](C)CO)C[C@H]2C)cc1	25*	.	-2	-1	.
CCCNC(=O)C[C@H]1CC[C@@H]2[C@H](COc3ccc(NC(=O)CCC)cc3C(=O)N2C)O1	0	.	-80	-1	.
O=C1N[C@H](Cc2ccccc2)COCc2cn(nn2)CC[C@H]1Cc1ccccc1	2	.	1	?	.
O=C(c1cccc(F)c1)N1CCCCN2[C@H](CO)[C@@H](c3ccc(-c4ccccc4)cc3)[C@@H]2C1	2	.	-4	-13	.
O=C(COc1cccc2ccccc12)N1CCN(c2ccccn2)CC1	18*	0	2	-3	4
CC(C)CC#Cc1ccc2c(c1)O[C@@H](CN(C)C(=O)c1cccc(F)c1)[C@@H](C)CN([C@@H](C)CO)S2(=O)=O	5	.	-4	10	.
C=C(C(=O)O)C(CCCCCC)C(=O)O (stereo not given)	-1	.	1	90*	-2
CCCCCCCCCCCCCCCC[n+]1cccc(C(=O)N(CC)CC)c1	-4	11	5	5	74*!
CN(c1ccc(C(=O)Nc2ccc3c(c2)OCO3)cc1)S(C)(=O)=O	0	-2	7	-5	51*
Cc1ccc(S(=O)(=O)Nc2ccc3c(c2)CC(=O)N([C@@H](C)CO)C[C@H](C)[C@H](CN(C)CC2CCCCC2)O3)cc1	16*	.	0	14	.
OC[C@@H]1[C@H](c2ccc(-c3ccc(F)cc3)cc2)[C@@H]2CN(Cc3ccncc3)CCCCN12	3	.	-2	38*	.
SMILES	SIRT5 block	PDI inh	ERp5 inh	DENV2 CPE rescue	Rtt109 Vps75
CN1CCN(C(=O)C[C@@H]2C[C@H]3c4cc(NC(=O)Nc5ccccc5)ccc4O[C@H]3[C@@H](CO)O2)CC1	.	.	.	7	.
O=C(C1CC1)N1CC[C@@H]2[C@H]1c1cc(C#Cc3ccccc3F)ccc1N[C@@H]2CO	.	.	.	29*	.
COc1ccc(CNC(=O)C[C@H]2C[C@@H]3c4cc(NS(=O)(=O)c5ccc(F)cc5)ccc4O[C@@H]3[C@H](CO)O2)cc1	0	.	0	-8	.
Cc1cc(C(=O)Nc2ccc3c(c2)C(=O)N(C)[C@H]2CC[C@@H](CC(=O)N[C@@H](C)c4ccccc4)O[C@H]2CO3)no1	-1	.	4	97*	.
COc1cccc(N/N=C(\C#N)S(=O)(=O)C(C)(C)C)c1	18*	-22	-6	-1	5
CCCSc1ccc([C@@H]2[C@H]3C(=O)N(CC)C(=O)[C@H]3[C@]3(C(=O)OC)CCCN23)cc1	36*	-1	1	.	8
COCCNC(=O)C[C@@H]1C[C@H]2c3cc(NC(=O)Nc4ccc(OC)cc4)ccc3O[C@H]2[C@H](CO)O1	1	.	-3	23*	.
O=C(O)c1cccc2cc(-c3ccccc3)oc(=O)c12	-7	8	0	3	-2
CCCNC(=O)Nc1ccc2c(c1)OC[C@H](C)N(C(=O)C1CCCCC1)C[C@H](C)[C@@H](OC)CN(C)C2=O	2	.	.	-4	.
O=C(NC(=S)NCCC1=CCCCC1)c1ccco1	-1	1	-9	0	2
C[C@H]1CN([C@@H](C)CO)C(=O)c2cc(NS(=O)(=O)c3ccccc3)ccc2O[C@H]1CN(C)Cc1ccc(Oc2ccccc2)cc1	2	.	-2	35*	.
C[C@@H]1CN([C@@H](C)CO)C(=O)c2cc(NC(=O)CCC(F)(F)F)ccc2O[C@@H]1CN(C)C(=O)Nc1cccc2ccccc12	4	.	-1	17	.
COc1cccc(C(=O)Nc2ccc3c(c2)C(=O)N(C)C[C@H](OC)[C@H](C)CN(CCc2ccccc2)[C@H](C)CO3)c1	11	.	2	9	.
CC(C)C#Cc1cnc2c(c1)C(=O)N([C@@H](C)CO)C[C@H](C)[C@H](CN(C)C(=O)CCN1CCCCC1)O2	10	.	2	10	.
